Reference: ChEMBL document CHEMBL4513216, “Probing the Open Global Health Chemical Diversity Library for Multistage-Active Starting Points for Next-Generation Antimalarials” (ACS Infect Dis, 2020)
In all, about 69,000 compounds went through this assay and about 8,600 (12%) showed an effect of 50% or more. The list comes from a sample in which strong results are over-represented; it also holds similar structures and randomly drawn compounds.

Tested on: Plasmodium berghei
Experiment: Screen against P. berghei liver stage (PbLuc), transformed with Luciferase, at 10uM
Type: functional, HepG2
Settings: tested at 10 uM

SMILES	INHIBITION
CCCS(=O)(=O)N1CCCC(c2nc(-c3ccccc3)c[nH]2)C1 (centres undefined)	44.4%
Cc1n[nH]c(SCCNC2CCN(c3nc4ccccc4s3)CC2)n1	50.2%
CC(C)OC(=O)[C@@H]1CCN(C(=O)c2ccccn2)[C@@H]1c1ccc(F)cc1	-18.8%
c1cc(-c2cnccn2)cc(-c2ccn(CCCN3CCCCC3)n2)c1	26.9%
CC(C)Oc1ncnc2c1CCN(Cc1ccco1)CC2	50.7%
Cc1nnc(N2CC[C@H]3C[C@@H](C(=O)N4CCCC4)O[C@H]3C2)s1	-0.388%
Cc1ccoc1C(=O)N1CCn2cc(CN3CCCC3)nc2C1	28.7%
Cc1c(C(C)NC(=O)N2CCN(C3CCCC3)CC2)cnn1C (centres undefined)	70.9%
CN(CCO)C1CCN(c2ncc3c(n2)CCN3c2ccccc2)CC1	22.3%
CN(C)C(=O)c1cn[nH]c1C1(C)CCN(c2ncccn2)CC1	12.45%
COCCO[C@H]1CCN(C(=O)c2ccoc2C)[C@H]1Cc1cnn(C)c1	14.1%
Cc1ccc(NC(=O)Nc2cnc(N3CCN(C)CC3)nc2)c(Cl)c1	57.6%
Cc1ccccc1-n1cc(-c2ccnc(N3CCCC(O)C3)n2)cn1 (centres undefined)	3.06%
Cc1cc(Br)ccc1C(=O)N(C)CCNS(C)(=O)=O	35.9%
Cc1cccc(CN2C(=O)CCC23CCN(Cc2nccn2C)CC3)n1	37.2%
O=C(CCc1cc2n(n1)CCN(Cc1ccncc1)C2)N1CCCC1	33.5%
Cc1noc([C@H]2C[C@@H]3CCN(C(=O)C4CCOCC4)C[C@H]3O2)n1	41.5%
COc1cc(CNCc2ccnc(N3CCOCC3)c2)cc(Cl)c1OC	40.3%
O=C(c1cocn1)N1C[C@@H]2COC[C@]2(COc2cccnc2)C1	43.9%
Cc1nccn1Cc1nnc(C2CCN(c3ccncc3F)CC2)n1C	-21.9%
O=S(=O)(NC1CCC12CCN(CC1CC1)CC2)c1ccccc1 (centres undefined)	26%
CC(C)c1nc(CN(C)C(=O)CNC(N)=O)cs1	41.5%

SMILES	INHIBITION
Cc1nn(C)c2nc(NCCN3CCCC(C(N)=O)C3)sc12 (centres undefined)	20%
Cc1ccc(C)c(C(=O)N2CCC3(CCC(=O)N(CC(N)=O)C3)CC2)c1	15.2%
Cc1cccc(CNC[C@H]2Cn3cc(-c4ccccc4)nc3CO2)n1	-23.2%
CS(=O)(=O)c1cccc(C(=O)NCCCN2CCc3ccccc3C2)c1	56.4%
O=C(O)c1ccccc1CN1CCCC(Cc2ccn[nH]2)C1 (centres undefined)	7.721%
O=C(c1ccnc(CC2COc3ccccc3C2)c1)N1CCCC1 (centres undefined)	31.5%
O=C(c1ccc[nH]1)N1CCCn2c(CNC3CCC3)nnc2C1	45.7%
CN(C)C(=O)C1(CCCc2ccccn2)CCN1Cc1nccn1C (centres undefined)	5.34%
CN1CC[C@H]2CN(C(=O)COCc3nc4cc(F)ccc4[nH]3)C[C@H]21	47.3%
CN1N=C(C(=O)N2CCCC(n3ccnc3)C2)CCC1=O (centres undefined)	21.6%
Cc1noc(-c2ccc(N3CCC(C(=O)N4CCCC4)CC3)nc2)n1	76.7%
CCOC(=O)NCCC(=O)NCc1ccc(Oc2cccc(F)c2)nc1	35.5%
Cn1c(CN2CCCC(N3CCNC3=O)C2)cc(=O)n(C)c1=O (centres undefined)	31.4%
CC(O)CN1CCN(C(=O)c2cc3ccccc3n2C)CC1 (centres undefined)	66.8%
COc1ccc(CN2CC[C@H]3CO[C@H](CNC(=O)N(C)C)[C@H]3C2)cc1	12.7%
CC(C)OCc1nn(C)c2c1CCN(CC1CC1)C2	32.5%
Cc1c(CN2CCCC(C(=O)CCc3ccccc3)C2)cc(C#N)n1C (centres undefined)	19.4%
CN(C)CCNC(=O)c1cc2n(n1)CCN(C(=O)CC(C)(C)C)C2	-15.7%
Cc1nc(N2CCCC2)nc2c1CCN(Cc1ccco1)CC2	15.1%
CCOC1CC2(CCN(Cc3cccn3C)CC2)C1	29%
CNC(=O)N1CCC2(CC1)CC[C@@]1(C(=O)NC)CN(S(C)(=O)=O)C[C@@H]21	12.5%
Cc1ccc(CN2CCc3c(CN4CCCC4)n[nH]c3C2)s1	26.5%

SMILES	INHIBITION
CC(NC(=O)C1CCN(C(C)C)CC1)c1nncn1C1CCCC1 (centres undefined)	17.8%
O=C(c1ccc2c(c1)COC2)N1CCN(CCO)CC1	21.5%
c1ccc(COC2C[C@@H]3CN(Cc4cncnc4)C[C@@H]3C2)cc1 (some centres undefined)	28%
CS(=O)(=O)N1CCOCC2(CCN(C(=O)c3ccco3)CC2)C1	27.6%
CCn1cc(CN2CCCN(C(=O)CCSC)CC2)cn1	5.9%
O=C(NCCCN1CCc2ccccc2C1)c1ccccc1Br	5.03%
c1cnc(N2CCO[C@H]3[C@H](OCc4cccnc4)CC[C@@H]32)nc1	21.5%
CS(=O)(=O)N1CCCC1Cn1cccn1 (centres undefined)	20.8%
Cc1cnn(CC2CCCN2CC(=O)NCc2ccccn2)c1 (centres undefined)	-28.9%
O=C(CSCc1ccncc1)NCc1csc(Br)c1	43.2%
O=C(Nc1nc[nH]n1)c1cc(-c2ccc(F)cc2)n[nH]1	16%
COc1cccc(CN(C)Cc2nc(C(C)C)no2)c1	61.9%
c1ncn(Cc2cn3c(n2)CN(CC2CCCC2)CC3)n1	-16.9%
Cc1ccc(C)c(NC(=O)N(C)Cc2cnn(C)c2)c1	39.8%
CO[C@@H]1CCN(S(=O)(=O)c2cn(C)cn2)[C@H]1Cc1ccncc1	39.4%
CN(Cc1nccn1C)S(=O)(=O)N1CCCC1c1ccco1 (centres undefined)	15.7%
CC1c2ncc(COc3cccnc3)n2CCN1Cc1cnn(C)c1 (centres undefined)	34%
O=C(c1csc(-c2ccc(C(F)(F)F)cc2)n1)N1CCCNCC1	62.1%
O=C(Nc1cccc(F)c1)C1=NOC2(CCNCC2)C1	-2.41%
CCC(=O)NCC(=O)NC(C)c1sc(-c2ccccc2F)nc1C (centres undefined)	-2.94%
CNC(=O)CNC(=O)Nc1cc(-c2ccccc2)ns1	73.3%
COCc1cccc(CNc2cnn(C(C)(C)C)c(=O)c2Cl)c1	70.6%

SMILES	INHIBITION
COc1cc(C2SCC(=O)Nc3ccsc32)cc(OC)c1O (centres undefined)	43.7%
O=C(NC1CC1)c1cc(C2CC2)nc2onc(C3CCNCC3)c12	24.2%
CCCn1cc(CN2CCC(c3[nH]ncc3S(C)(=O)=O)C2)cn1 (centres undefined)	45.6%
Cc1cc(C)n(CC(C)NC(=O)NCc2c(C)cc(C)[nH]c2=O)n1 (centres undefined)	50.8%
CC1=Nc2c(c(=O)[nH]n2C2CCOCC2)C(c2cccc(O)c2)S1 (centres undefined)	0.29%
CC(C)CN1CCC2(C=C(C(=O)NC3CC3)c3ccccc32)CC1	27.2%
Cc1cc(C(=O)N2CC[C@@H]3CN(S(C)(=O)=O)CCO[C@@H]3C2)c(C)o1	37%
Cc1csc(CNC(=O)N(C)Cc2cnn(C)c2)n1	54.4%
Cc1noc(C)c1-c1cccc(CC2CCN(C(=O)CN)C2)n1 (centres undefined)	36.7%
O=C(C1CCS(=O)(=O)C1)N1CCN(c2cnccn2)CC1 (centres undefined)	16.7%
Cc1ccc(CNCc2cccc3cn[nH]c23)c(OC2CCOC2)c1 (centres undefined)	66%
O=C(N1CCCC1)N1CC[C@H]2[C@H]1CCN2c1ncccn1	19.8%
CC(C)(C)c1n[nH]c(C2CN(Cc3nnc(C4CCC4)o3)CCO2)n1 (centres undefined)	-38.2%
O=c1ccc2c(n1CCN1CCCC1)CCN(c1ncccn1)CC2	29.5%
Cc1ccccc1COCCOCn1c(C)cc(=O)[nH]c1=O	51.3%
CC(=O)N1CCC(N[C@@H]2CO[C@H](CNC(=O)c3cccs3)[C@H]2O)CC1	60.9%
COc1ccc(C2SC(C)=Nc3c2c(=O)[nH]n3C2CCCC2)cc1O (centres undefined)	-6.09%
O=C(C1CCOCC1)N1C[C@H]2CCC[C@@]2(COc2ccccn2)C1	13.6%
CC(Cn1cccn1)NC(=O)N(C)Cc1ccsc1 (centres undefined)	-1.04%
NC(=O)c1ccc(NC2CCOC3(CCCC3)C2)nn1 (centres undefined)	7.18%
CCN(C(=O)Nc1cc(C)on1)C(C)c1cccc(O)c1 (centres undefined)	-2.43%
Cc1nc(C(=O)N2CCN(C(=O)C3CCC3)[C@@H]3CS(=O)(=O)C[C@@H]32)cs1	33.1%

SMILES	INHIBITION
Cc1ncncc1C(=O)NCCn1nc2ccccn2c1=O	12.915%
OC1CCN(c2ccnc3c(F)cc(Br)cc23)CC1	16.6%
CC(=O)N1CCCC2(C1)CN(C(=O)C1CCCCC1)CCO2 (centres undefined)	9.97%
CCc1noc(CN(CCS(C)(=O)=O)C(C)(C)C)n1	-37.1%
COCCn1ccc(NCc2cc3cc(F)ccc3o2)n1	5.58%
CNc1nc(C2CCCCN2C(=O)C(C)(C)OC)nc2c1CN(C)CC2 (centres undefined)	38.2%
CN(C)c1ccc(CN(CCCn2ccnc2)Cc2c[nH]cn2)cc1	80.2%
CNc1nc(C2CCCN2C(C)=O)nc2c1CN(C1CCCC1)CC2 (centres undefined)	67.9%
C[C@]12CCCCN(C(=O)c3ccccn3)[C@H]1CCCC(=O)N2	11.1%
CS(=O)(=O)NCCC1CCCCN1C(=O)NCCc1ccccn1 (centres undefined)	-25.6%
Cc1nn(C)c(C)c1CC(=O)N1CCCC(CNS(C)(=O)=O)C1 (centres undefined)	50.2%
Cc1ccc(-c2nc(CN3CCn4c(nnc4C4CC4)C3)co2)cc1	-25.9%
Cc1cc(NC(=O)NCc2cccnc2OC(C)C)no1	31.2%
CN1CCN(S(=O)(=O)c2cccc(S(=O)(=O)C3CCS(=O)(=O)C3)c2)CC1 (centres undefined)	46.7%
COc1cccc2c1OCC(NC(=O)NC1CCN(C3CC3)CC1)C2 (centres undefined)	-3.16%
Cc1ccc(C(=O)N2CC[C@@H]3[C@H]2CCC(=O)N3CCN(C)C)cn1	79.2%
Cc1cccc(Oc2nccnc2C2CCN(C(=O)C(C)(C)N)CC2)c1	47.1%
O=C(c1ccncc1)N1CCc2c(COCC3CC3)cncc2C1	-1.55%
O=C(NCCCNc1ccc(C(F)(F)F)cn1)c1ccc(F)cc1	67.3%
Cc1nn(C2CCS(=O)(=O)C2)c(O)c1Cc1ccccc1 (centres undefined)	36.9%
CC(C)(C)CN1CCC(c2nnc(Cn3ccnc3)n2C2CC2)CC1	38%
